High-throughput results: PubChem BioAssay, National Center for Advancing Translational Sciences (NCATS)
Only some compounds are listed: those with a hit (about 1.7% of all), similar ones and a draw of the others.
Apoferritin bind: qHTS Assay for Identification of Novel General Anesthetics. Ferritin light chain (Equus caballus), P02791. apoferritin/1-aminoanthracene competitive binding, fluorescence. Potency, µM (doses to about 77.5 µM), for inactives: at the top dose activity change, negative = displacement, most hits filed as inhibitors. 350,000 compounds, 0.074% hits. AID 485281, 2010; also: % is scaled to controls: 0 for no effect and ±100 for the full control effect; nearly all actives have a fitted effect of over 20% in size
Target sequence (P02791 2-175 limits assumed): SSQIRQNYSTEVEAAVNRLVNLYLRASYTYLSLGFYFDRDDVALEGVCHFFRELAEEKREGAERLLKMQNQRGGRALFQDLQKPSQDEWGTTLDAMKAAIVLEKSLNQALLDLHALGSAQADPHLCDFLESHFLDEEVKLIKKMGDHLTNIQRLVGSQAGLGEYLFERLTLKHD
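Concentration-response curves derived by four-parameter Hill fitting of normalized fluorescence, where compounds displaced 1-AMA from 10 uM horse apoferritin following a brief 10 min room-temperature incubation; propofol titration acted as positive control.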
mIDH1 inhibitor: qHTS for Inhibitors of mutant isocitrate dehydrogenase 1 (IDH1): qHTS; Isocitrate dehydrogenase [NADP] cytoplasmic (Homo sapiens), O75874; IDH1-R132H enzyme, NADPH consumption, diaphorase/resazurin fluorescence; Potency, µM (titrated, usually from 76.6 µM), for the others: at the top dose activity change, negative = inhibition, usual class: inhibitors; 390,000 compounds, 0.093% hits; also: % is scaled to controls: 0 for no effect and ±100 for the full control effect; nearly all actives have a fitted effect of over 65% in size
Target sequence (O75874 whole entry R132H, stated change not applied): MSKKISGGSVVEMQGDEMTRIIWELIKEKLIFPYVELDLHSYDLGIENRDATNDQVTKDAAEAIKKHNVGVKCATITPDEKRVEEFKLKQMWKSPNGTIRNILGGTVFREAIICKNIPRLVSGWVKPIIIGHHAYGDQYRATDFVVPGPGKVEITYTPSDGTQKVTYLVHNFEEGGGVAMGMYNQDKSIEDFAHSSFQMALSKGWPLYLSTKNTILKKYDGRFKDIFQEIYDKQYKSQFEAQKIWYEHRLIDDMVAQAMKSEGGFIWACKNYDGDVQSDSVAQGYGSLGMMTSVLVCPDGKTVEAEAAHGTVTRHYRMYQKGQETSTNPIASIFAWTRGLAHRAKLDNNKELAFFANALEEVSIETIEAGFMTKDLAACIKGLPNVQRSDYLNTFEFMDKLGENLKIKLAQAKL
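IDH1-R132H (0.5 ug/mL dispensed) in pH 7.5 Tris buffer was preincubated 30 min with compound, then given a substrate mix of 0.016 mM NADPH and 2 mM alpha-KG for 80 min at room temperature; remaining NADPH was read by diaphorase/resazurin fluorescence.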
rTrxR1 inhibitor: qHTS Assay for Inhibitors of Mammalian Selenoprotein Thioredoxin Reductase 1 (TrxR1): qHTS; Potency, µM (titrated, usually from 114 µM), without a hit: top-dose activity change, negative = inhibition, hits mostly inhibitors; AID 588453, 2011; 390,000 compounds, 1% hits; recombinant rTrxR1, NADPH fluorescence consumption, selenite substrate; Thioredoxin reductase 1, cytoplasmic (Rattus norvegicus), O89049; also: % is scaled to controls: 0 for no effect and ±100 for the full control effect; nearly all actives have a fitted effect of over 65% in size
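Rat TrxR1 (90 nM in the dispensed reagent) was pre-reduced with 400 uM NADPH for 5 min at room temperature, then incubated with compound for 15 min. After 400 uM selenite was added, NADPH fluorescence (Ex 340/Em 450 nm) was followed for 8 min.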
TrxR1 substrate: qHTS Assay for Substrates of Mammalian Selenoprotein Thioredoxin Reductase 1 (TrxR1): qHTS; Thioredoxin reductase 1, cytoplasmic (Rattus norvegicus), O89049; purified TrxR1 substrate turnover, NADPH consumption readout; Potency, µM (titrated, usually from 114 µM), for inactives: at the highest dose activity change, negative = substrate turnover; 390,000 compounds, 0.01% hits; AID 588456, 2011; also: % is scaled to controls: 0 for no effect and ±100 for the full control effect; nearly all actives have a fitted effect of over 50% in size
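Rat TrxR1, dispensed at 90 nM, was prereduced with 400 uM NADPH (final) for 5 min at ~22 deg C, then incubated with compound 15 min before 400 uM selenite. A first-read NADPH fluorescence drop versus no-compound background flagged substrates.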
GRP78 ERSR act: qHTS for Inducers of the Endoplasmic Reticulum Stress Response (ERSR) in Human Glioma: qHTS | U87-MG GRP78 promoter luciferase reporter, 16 h | Potency, µM, for inactives: at the highest dose activation, usual class: activators | 420,000 compounds, 0.02% hits; also: series mostly up to about 76 µM; % of control where 0% means no effect; nearly all actives have a fitted effect of over 35% in size
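Stably transfected U87-MG glioma cells carrying a GRP78-based luciferase sensor; 16 h compound incubation. Luminescence end-point read 10 min after Bright-Glo addition at room temperature.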
12-LOX inh: Primary qHTS assay for inhibitors of human arachidonate 12S-lipoxygenase (ALOX12): Round 2 | purified 12hLO, xylenol orange hydroperoxide absorbance | Potency, µM (doses to about 108 µM), for the others: at the highest dose activity change, negative = inhibition, actives largely listed as inhibitors | 580,000 compounds, 1.1% hits; also: % is scaled to controls: 0 for no effect and ±100 for the full control effect
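Purified human 12hLO at 150 nM in 25 mM Hepes, 0.01% Triton X-100, pH 7.0, preincubated 15 min at room temperature with compound. Reaction started with 40 uM arachidonic acid, 30 min at room temperature. Hydroperoxide measured by Fe-xylenol orange, 573/405 nm absorbance ratio.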
An asterisk follows results filed as active; ? = inconclusive; nt = not tested or not shown; ! = not confirmed by another sample; [ ] = remark or other dose. Calls follow the shape of the dose curve; as a rule, active = well fitted curve in the direction sought with a large enough effect; inconclusive = small, poorly fitted or top-dose-only effect, or another doubt; inactive = no such curve, though single readings can be large; an effect the other way counts as inactive or inconclusive. Potency is read from the fitted curve at half-maximal effect.

SMILES	Apoferritin bind	mIDH1 inhibitor	rTrxR1 inhibitor	TrxR1 substrate	GRP78 ERSR act	12-LOX inh
C[C@@H]1OC(C2CCCCC2)N(C)[C@H]2C[C@H]3c4[nH]c5c(-c6ccccc6)cccc5c4CCN3C(=O)[C@@H]12 (some centres undefined)	nt	nt	nt	nt	nt	1%
COc1ccc(/C=C2/CCC(CN3CCOCC3)C2=O)cc1 (centres undefined)	nt	-3%	1.6µM*	9%[11.4 µM]	-14%	?
CC(=O)Nc1ccc(S(=O)(=O)Nc2nc3ccccc3nc2Nc2cccc(Cl)c2)cc1	nt	nt	nt	nt	nt	16µM*
CC(C)(C)c1ccc(C(=O)NC(=S)NCC2CCCO2)cc1 (centres undefined)	-23%	2%	-8%	-3%	-2%	7.9µM*
S=C1NC(c2cccs2)=CC(c2ccc(Br)cc2)N1 (centres undefined)	-20%	0%	2%	10%	-3%	40µM*
O=[N+]([O-])CC(=Nc1ccc(Cl)cc1)N/N=C\c1oc(O)c2ccccc12	?	0%	?	-1%	-5%	4µM*
Cc1ccccc1N1C(=O)CC(N(O)c2ccccc2)C1=O (centres undefined)	-16%	0%	-33%	-2%	-5%	?
O=C(O)Cc1csc(Nc2cccc(Cl)c2)n1	10µM*	6%	42%[0.457 µM]	2%	0%	-23%
N#CC1=C(S)N(c2ccccc2)C(c2ccc(-c3ccc(Cl)c(Cl)c3)o2)NC1=O (centres undefined)	-17%	-7%	?	-4%	0%	18µM*
COc1ccc(-c2nc(S(=O)(=O)c3ccc(F)cc3)c(N3CCOCC3)o2)cc1	nt	nt	nt	nt	nt	5%
CS(=O)(=O)N1CCCC(C(=O)N2CCN(c3ccccc3F)CC2)CCNC(=O)CC1 (centres undefined)	nt	nt	nt	nt	nt	28%
CCOc1ccc(/C(O)=C2\C(=O)C(=O)N(c3nccs3)C2c2ccc(C)cc2)cc1 (centres undefined)	nt	nt	nt	nt	nt	6.3µM*
Cc1nc(COc2ccccc2C(=O)N(C)c2ccccc2)no1	nt	nt	nt	nt	nt	5%
Cc1ccc(N2C(=O)CC(Nc3ccc(Cl)c(S(=O)(=O)N(C)C)c3)C2=O)c(C)c1 (centres undefined)	-18%	0%	50µM*	5%	-3%	-1%
N#Cc1c(N)nc(SCc2ccncc2)c(C#N)c1-c1cccs1	-2%	-1%	-8%[57.1 µM]	5%[57.1 µM]	-4%	18%
Oc1cccc(/C=N/N=C/c2cccc(O)c2O)c1O	?	6%	8%[57.1 µM]	4%[57.1 µM]	?	0%
Cc1nc2ccccc2cc1C(=O)O	-3%	2%	-6%	-2%	-2%	7.9µM*!
CC(C)NC(=O)N1CCNC[C@@H]1C(=O)N[C@@H](CC1CCCCC1)C(N)=O	nt	nt	nt	nt	nt	5%[176 µM]
O=S(=O)(CCN1CCCCC1)c1ccccc1	nt	nt	nt	nt	nt	-3%
CCS(=O)(=O)c1ncc(Cl)c(C(=O)N(Cc2ccccc2)Cc2ccco2)n1	-8%	5%	2.8µM*	12%	-11%	7%
Cc1oc2cc(OCC(=O)NCCC(=O)O)ccc2c(=O)c1-c1ccc(Cl)cc1	nt	nt	nt	nt	nt	-2%
COc1ccc(C(=O)NC(=S)SCC(=O)O)cc1	1%	0%	-10%	10%	1%	-21%
CCCCc1c(-c2ccccc2OC)ncn1Cc1ccccc1C	nt	nt	nt	nt	nt	28µM*
O=C1C=C(c2ccccc2)C(=O)N1Nc1ccccc1	?	7%	3.2µM*	12%	-14%	?
COc1cccc(NC(=S)NCCC(c2ccccc2)c2ccccc2)c1	76%	2%	1%[57.1 µM]	-6%[57.1 µM]	-3%	?
SMILES	Apoferritin bind	mIDH1 inhibitor	rTrxR1 inhibitor	TrxR1 substrate	GRP78 ERSR act	12-LOX inh
COc1ccc2cc(CNc3ccc(C)cc3)c(=O)n(CC(=O)Nc3ccc(C)cc3C)c2c1	nt	nt	nt	nt	nt	7.9µM*
Cc1cc2c(cc1C)C(=O)C(Br)=C(N)C2=O	nt	-15%	50µM*	-9%	3%	?
CC1CCN(C(=O)c2ccc(S(=O)(=O)Cc3cccc(F)c3)c([N+](=O)[O-])c2)CC1	-5%	1%	?	3%	1%	-1%
N#Cc1ccc(/C=N/Nc2ccc(F)cc2)cc1	nt	nt	nt	nt	nt	16µM*
CCOC(=O)CSc1ccc2nnc(-c3cccnc3)n2n1	3%	8%	9%	25%	-3%	32µM*
COc1ccc(N2CC3CCC(C2)N3C(=O)NC(C)C)cc1	nt	nt	nt	nt	nt	4%[6.33 µM]
COc1cc2c(cc1OC)C(C[C@H]1CN(C(=O)c3ccco3)CC[C@H]1CC(=O)O)=NCC2	nt	nt	nt	nt	nt	56µM*
CS(=O)(=O)NCC(=O)N1CCCCCNC(=O)CC1c1ccccc1 (centres undefined)	nt	nt	nt	nt	nt	10%
CCN(CC)CCCNC(=O)c1cc(-c2ccc(OC)cc2)nc2ccccc12	nt	nt	nt	nt	nt	6.3µM*
Cc1ccc(S(=O)(=O)SCCCSS(=O)(=O)c2ccc(C)cc2)cc1	nt	2%	-11%[11.4 µM]	16%[57.1 µM]	-11%	1.8µM*
COC(=O)c1ccc(Oc2nc3c(c(=O)n(C)c(=O)n3C)n2Cc2ccc(C#N)cc2)cc1	nt	nt	nt	nt	nt	11%
O=C(c1cccc(F)c1F)N1CCCC2(CCNCC2)CC1	nt	nt	nt	nt	nt	-14%
Cc1cccc(C(=O)NC(=S)NNC(=O)c2ccccc2Cl)c1	-1%	7%	?	-8%	?	40µM*
CCOc1ccc(N=Cc2ccc(N(C)C)cc2)cc1	nt	nt	nt	nt	nt	-24%
O=C(O)CCCN1C(=O)/C(=C\c2ccc(-c3nc4ccccc4s3)o2)SC1=S	28%	-4%	50µM*	-8%	-1%	40µM*
Clc1cccc(N/N=C/c2ccc(N3CCOCC3)cc2)c1	-11%	3%	-6%	-4%	1%	?
Cc1ccc(/C=C/C(=O)NCc2ccc(S(N)(=O)=O)cc2)o1	-7%	3%	16µM*	16%[57.1 µM]	-6%	-13%
Cc1ccc(C(=O)O)cc1N1C(=O)c2cccc3c([N+](=O)[O-])ccc(c23)C1=O	-12%	7%	?	-1%	-12%	5µM*
Cc1ccc2c(c1)/C(=C/c1ccccc1)C(=O)N2	-9%	7%	-8%	-7%	?	-34%
Cn1c(-c2sc3ccccc3c2Cl)n[nH]c1=S	?	5%	-34%	-7%	1%	14µM*
O=C(CCCc1ccccc1)N1CCC[C@H]1c1nc(-c2ccccc2Cl)no1	nt	nt	nt	nt	nt	44%
